Experimental data from the supplement of paper PMC6089552.
Screen size: about 3,200 compounds; about 300 (9.4%) showed activity. This excerpt belongs to a sample that is enriched for actives.

Tested on: A673/TR/shEF
Test: cell viability (LOESS-normalised, relative to median of negative controls) (log2 ratio); higher = more viable cells (less compound effect), active = hit call of the paper (over 3 MAD below the median)
Conditions: treatment time: 72 h
Outline: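 For three days, A673/TR/shEF Ewing sarcoma cells in 384-well plates (1,500 per well) were treated with library compounds at two or more concentrations or with DMSO controls, after doxycycline had been added or withheld 24 h beforehand to induce EWS-FLI1 shRNA knockdown. Viability was read by CellTiter-Glo luminescence on an Envision reader. The data were LOESS-corrected per plate, divided by the median of negative controls and log2-transformed.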

[1] = 0.25 µM, library screen: screen2, EWS-FLI1 expression: high (no doxycycline)
[2] = 0.25 µM, library screen: screen2, EWS-FLI1 expression: low (doxycycline-induced shRNA knockdown)
[3] = 2.5 µM, library screen: screen2, EWS-FLI1 expression: high (no doxycycline)
[4] = 2.5 µM, library screen: screen2, EWS-FLI1 expression: low (doxycycline-induced shRNA knockdown)
[5] = 0.25 µM, library screen: screen1, EWS-FLI1 expression: high (no doxycycline)
[6] = 0.25 µM, library screen: screen1, EWS-FLI1 expression: low (doxycycline-induced shRNA knockdown)
[7] = 2.5 µM, library screen: screen1, EWS-FLI1 expression: high (no doxycycline)
[8] = 2.5 µM, library screen: screen1, EWS-FLI1 expression: low (doxycycline-induced shRNA knockdown)
[9] = 0.103 µM, library screen: screen3, EWS-FLI1 expression: high (no doxycycline)
[10] = 0.103 µM, library screen: screen3, EWS-FLI1 expression: low (doxycycline-induced shRNA knockdown)
[11] = 0.308 µM, library screen: screen3, EWS-FLI1 expression: high (no doxycycline)
[12] = 0.308 µM, library screen: screen3, EWS-FLI1 expression: low (doxycycline-induced shRNA knockdown)
[13] = 0.926 µM, library screen: screen3, EWS-FLI1 expression: high (no doxycycline)
[14] = 0.926 µM, library screen: screen3, EWS-FLI1 expression: low (doxycycline-induced shRNA knockdown)
[15] = 2.8 µM, library screen: screen3, EWS-FLI1 expression: high (no doxycycline)
[16] = 2.8 µM, library screen: screen3, EWS-FLI1 expression: low (doxycycline-induced shRNA knockdown)
[17] = 8.3 µM, library screen: screen3, EWS-FLI1 expression: high (no doxycycline)
[18] = 8.3 µM, library screen: screen3, EWS-FLI1 expression: low (doxycycline-induced shRNA knockdown)
[19] = 25 µM, library screen: screen3, EWS-FLI1 expression: high (no doxycycline)
[20] = 25 µM, library screen: screen3, EWS-FLI1 expression: low (doxycycline-induced shRNA knockdown)

Measured: cell viability (log2)

CC(C)(C)[C@]1(O)CCN2CC3c4ccccc4CCc4cccc(c43)[C@@H]2C1 (stereo partly drawn)
inactive: [1] 0.166 | [2] 0.165 | [3] 0.11 | [4] 0.076

CC12CCC3c4ccc(OCc5ccccc5)cc4CCC3C1C[C@@H](O)[C@@H]2O (stereo partly drawn)
inactive: [5] 0.0858 | [6] 0.0634 | [7] 0.147 | [8] 0.17

COc1cc(NC(C)CCCN)c2ncccc2c1 (stereo not drawn)
inactive: 0.025 µM, library screen: screen2, EWS-FLI1 expression: high (no doxycycline) 0.0561 | 0.025 µM, library screen: screen2, EWS-FLI1 expression: low (doxycycline-induced shRNA knockdown) -0.00137 | [5] 0.054 | [6] 0.199 | [1] 0.0891 | [2] 0.0483 | [7] 0.127 | [8] 0.305 | [3] 0.104 | [4] -0.00544 | 25 µM, library screen: screen2, EWS-FLI1 expression: low (doxycycline-induced shRNA knockdown) -0.0311
active: 25 µM, library screen: screen2, EWS-FLI1 expression: high (no doxycycline) -0.632

CCCCC1=NC2(CCCC2)C(=O)N1Cc1ccc(-c2ccccc2-c2nn[nH]n2)cc1
inactive: [9] 0.107 | [10] 0.0606 | [5] 0.058 | [6] 0.0291 | [11] -0.0112 | [12] 0.0296 | [13] 0.00566 | [14] 0.0237 | [7] 0.0857 | [8] 0.072 | [15] 0.0909 | [16] 0.0243 | [17] 0.0907 | [18] 0.057 | [19] 0.0719 | [20] 0.134

CC(C)[C@@H]1CC[C@@H](C)CC1=O
inactive: [5] 0.057 | [6] 0.0478 | [7] 0.148 | [8] 0.0792

O=C(c1cc(Cc2n[nH]c(=O)c3ccccc23)ccc1F)N1CCN(C(=O)C2CC2)CC1
active: [19] -0.244 | [20] -0.143
inactive: [9] -0.00614 | [10] 0.0146 | [11] -0.0732 | [12] -0.0144 | [13] 0.00937 | [14] 0.0508 | [15] -0.137 | [16] 0.0104 | [17] -0.158 | [18] -0.00135

CN1CCCC(n2nc(Cc3ccc(Cl)cc3)c3ccccc3c2=O)CC1 (stereo not drawn)
inactive: [9] 0.00451 | [10] 0.0233 | [11] 0.0154 | [12] 0.0686 | [13] 0.0285 | [14] 0.0485 | [15] 0.0385 | [16] 0.0809 | [17] 0.0197 | [18] 0.0247 | [19] -0.00429 | [20] -0.0202

CC(=O)[C@H]1CCC2C3CC=C4C[C@@H](OS(=O)(=O)O)CC[C@]4(C)C3CC[C@@]21C (stereo partly drawn)
inactive: [1] 0.147 | [2] 0.0952 | [3] 0.0185 | [4] -0.0104
